# Only some compounds are listed: those with a hit (about 18% of all), similar ones and a draw of the others.
# KAT2A inh = inhibitors of human GCN5L2 histone acetyltransferase | Q92830 | Potency, µM (titrated, usually from 58.9 µM), actives largely listed as inhibitors | GCN5L2 HAT assay, ThioGlo1 CoA-SH fluorescence | 390,000 tested, 0.21% active
#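 GCN5L2 (20nM final) in 50mM HEPES, 0.1mM EDTA pH 7.5, 0.01% Tween-20 was preincubated 15 min at room temperature with compound, then given ThioGlo1 (50uM), H3(1-25) peptide (75uM) and acetyl-CoA (70uM); CoA-thiol fluorescence (Ex340/Em540) was read at 0 and 20 min.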
# VDR inh = blocks the human vitamin D receptor; AID 504847; VDR-SRC2-3 peptide fluorescence polarization, 2 h; 400,000 tested, 0.93% active; Potency, µM, usual class: inhibitors; P11473
#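 The screen uses fluorescence polarization to detect compounds that interfere with recruitment of the SRC2-3 coactivator peptide to VDR; plates are read after 2 h at room temperature.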
# TDP1 block = inhibitors of human tyrosyl-DNA phosphodiesterase TDP1 | 350,000 tested, 0.28% active | recombinant TDP1, AlphaScreen DNA substrate cleavage | Q9NUW8 | Potency, µM (titrated, usually from 130 µM), hits mostly inhibitors; note: nearly all actives have a fitted effect of over 40% in size
# Target sequence (Q9NUW8 whole entry, looked up): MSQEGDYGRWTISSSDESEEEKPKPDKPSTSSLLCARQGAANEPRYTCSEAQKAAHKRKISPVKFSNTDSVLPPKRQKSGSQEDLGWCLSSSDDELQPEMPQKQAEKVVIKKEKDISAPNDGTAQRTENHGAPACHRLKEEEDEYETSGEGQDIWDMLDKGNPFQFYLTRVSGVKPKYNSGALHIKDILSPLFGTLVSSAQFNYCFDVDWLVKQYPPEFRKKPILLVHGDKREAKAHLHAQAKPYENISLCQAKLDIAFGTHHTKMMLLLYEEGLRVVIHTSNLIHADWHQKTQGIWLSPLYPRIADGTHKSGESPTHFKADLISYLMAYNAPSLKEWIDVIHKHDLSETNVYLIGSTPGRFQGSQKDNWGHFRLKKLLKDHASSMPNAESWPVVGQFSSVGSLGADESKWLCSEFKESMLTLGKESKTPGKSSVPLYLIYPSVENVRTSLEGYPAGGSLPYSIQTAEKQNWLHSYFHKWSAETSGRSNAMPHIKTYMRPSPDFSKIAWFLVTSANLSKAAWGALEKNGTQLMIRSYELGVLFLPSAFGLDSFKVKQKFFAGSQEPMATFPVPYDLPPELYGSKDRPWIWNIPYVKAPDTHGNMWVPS
#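 Steps: enzyme plus compound, 15 min RT; add biotin/phosphotyrosine-FITC oligonucleotide (15 nM final), react 5 min; add donor/acceptor beads (10 ug/ml final), 10 min; read AlphaScreen. Tdp1 at 1 nM final.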
# TDP1 cell noCPT = qHTS for Inhibitors of human tyrosyl-DNA phosphodiesterase 1 (TDP1): qHTS in cells in absence of CPT; 420,000 tested, 15% active; Potency, µM (titrated, usually from 46.2 µM), usual class: inhibitors; DT40 Tdp1-/- hTDP1 cells, no CPT, ATP luminescence, 48 h; note: nearly all actives have a fitted effect of over 55% in size
#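 Seeded 400 DT40-hTDP1 cells/well (vehicle DMSO, no 20 nM CPT); pinned compounds; ≥48 hr at 37 °C; CellTiter-Glo luminescence as viability measure.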
# PLK1 PBD inh = inhibitors of human PLK1 polo-box domain binding; P53350; Plk1 PBD binding of FITC phosphopeptide, fluorescence polarization; Potency, µM, usual class: inhibitors; 360,000 tested, 2.8% active; AID 720504; note: series mostly up to about 57 µM; nearly all actives have a fitted effect of over 65% in size
# DT40 TDP1 CPT = growth inhibition of DT40 Tdp1-/-;hTDP1 cells with camptothecin (screen for TDP1 inhibitors); chicken DT40 Tdp1-/-;hTDP1 cells + 20 nM CPT, ATP luminescence, 48 h; Potency, µM (titrated, usually from 46.2 µM), usual class: inhibitors; 420,000 tested, 12% active; AID 686979; note: nearly all actives have a fitted effect of over 55% in size
#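 Cell growth measured by CellTiter-Glo luminescence after a minimum 48 h, 37 C compound exposure with 20 nM CPT in Tdp1-knockout DT40 cells stably expressing hTDP1, seeded 400/well; qHTS titration format.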
# A number is an active result; . = inactive; ? = inconclusive; / = not tested or not shown; [ ] = another dose, or the depositor's remark. Calls come from the whole dose curve; as a rule, active = well fitted curve in the direction sought with a large enough effect; inconclusive = small, poorly fitted or top-dose-only effect, or another doubt; inactive = no such curve, though single readings can be large; an effect the other way counts as inactive or inconclusive.
SMILES,KAT2A inh,VDR inh,TDP1 block,TDP1 cell noCPT,PLK1 PBD inh,DT40 TDP1 CPT
Cc1scc(C(=O)N/N=C/c2ccc(OC(C)C)cc2)c1C,.,.,.,?,.,?
Cc1ccc(S(=O)(=O)N2C[C@H]3C(=O)C[C@@H](c4ccccc4F)N(S(=O)(=O)c4ccc(C)cc4)[C@H]3C[C@H]2c2ccccc2)cc1,/,/,/,?,.,?
Cc1cncc(NCc2cccc(Cl)c2)n1,/,/,/,.,.,.
O=C(NCC1CCC2(CCN(Cc3ccccc3O)CC2)O1)C1CCCO1 (stereo not drawn),/,/,/,.,/,.[9.04 µM]
COc1cc(OC)cc(C(=O)NC2CC(C)(C)NC(C)(C)C2)c1,.,.,.,.,.,.
COCCCNc1nc2c(c(=O)n(Cc3ccccc3)c(=O)n2C)n1C,.,.,/,.,/,.
Cc1ccc(NS(=O)(=O)c2ccc3c(c2)[C@H]2C=CC[C@H]2[C@@H](c2ccc(F)cc2)N3)cc1C,.,.,/,5.2µM,/,8.2µM
CC(=O)c1cccc(NC(=O)Cn2nc(C(F)(F)F)c3c2CCC3)c1,.,.,.,.,/,?
CCn1cc(C(=O)N2CCN(c3cccc(C)c3C)CC2)c2cc(OC)c(OC)cc2c1=O,.,.,.,21µM,/,21µM
Cc1ccc(C(OCCN(C)C)c2cccc(C(F)(F)F)c2)cc1 (stereo not drawn),.,.,.,23.1µM,.,23.1µM
N#CCCn1cc(/C=N/O)c(-c2ccc(F)cc2)n1,.,.,.,.,.,.
O=C(NCCC1=CCCCC1)c1cnccn1,.,.,.,.,.,.
CCOC(=O)C1OC1c1ccccc1 (stereo not drawn),/,/,.,/,/,/
O=C(NC1CC1)c1ccc2nc(-c3ccco3)c(-c3ccco3)nc2c1,/,?,?,12.6µM,/,?
CCOC(=O)c1c(-c2ccncc2)csc1N,.,.,.,?,?,?
COc1ccc(-c2nc(C)c(CCNC(=O)C(=O)Nc3cc(C)cc(C)c3)s2)cc1OC,.,.,.,/,/,/
Cc1cccc(NC(=O)C(=O)NCC(c2ccc3c(c2)OCO3)N2CCN(c3ccccc3)CC2)c1 (stereo not drawn),.,.,.,.,/,.
C[C@@](Cc1ccccc1)(C(=O)O)N1C(=O)c2ccc(C(=O)O)cc2C1=O,.,/,.,/,/,/
CCC(C)NC(=O)c1ccc(CS(=O)(=O)Cc2ccc(Cl)cc2)o1 (stereo not drawn),.,.,.,.,.,.
CCOc1cc(CNC(=O)CCCn2c(=O)c3cccn3c3cccnc32)cc(OCC)c1OCC,.,.,.,23µM,.,?
CCOC(=O)Oc1c(OC)cc(C(=O)O[C@H]2C[C@H]3CN4CCc5c([nH]c6cc(OC)ccc56)[C@@H]4C[C@H]3[C@@H](C(=O)OC)[C@@H]2OC)cc1OC,?,.,.[21 µM],/,/,/
CN1CCN(S(=O)(=O)c2ccc(N(C)Cc3ccc(C(F)(F)F)cc3)c([N+](=O)[O-])c2)CC1,.,.,.,13µM,.,10µM
CCn1c(O)c(N=Nc2ccc3ccccc3n2)c2ccccc21,.,.,/,23µM,.,?
O=C(O)c1cc(-c2cc(C(=O)O)c3ccccc3n2)nc2ccccc12,.,/,/,/,/,/
Cc1ccc(-c2nnc(Nc3ccc(S(N)(=O)=O)cc3)c3ccccc23)cc1S(=O)(=O)N1CCCCC1,.,.,.[12.3 µM],.,/,.
SMILES,KAT2A inh,VDR inh,TDP1 block,TDP1 cell noCPT,PLK1 PBD inh,DT40 TDP1 CPT
CC(C)(C)C1=CC(O)(c2ccccc2)C=C(C(C)(C)C)C1=O,.,.,/,?,.,?
CC(NC(=O)c1ccc(OC2CCN(C(=O)c3cccnc3)CC2)cc1)C1CC1 (stereo not drawn),.,.,.,.,.,.
Cc1sc2c(c1C)c(=O)n(CCc1ccccc1)c(=O)n2Cc1cccc(F)c1,.,.,.,5.8µM,/,?
CCCc1cc(=O)[nH]c(Nc2cc(Cl)cc(Cl)c2)n1,.,.,.,16µM,/,15µM
CCn1c(SC)nnc1-c1sc2cc(Cl)ccc2c1Cl,.,.,.,?,.,16µM
Cc1cc(C)nc(NNC(=O)NC2CCCCC2)n1,.,?,.,.,26.7µM,?
COc1ccc(NC(=O)CSc2ccc3nnc(CCNC(=O)c4ccccc4)n3n2)cc1OC,.,.,.,.,.,.
O=S(=O)(c1ccc2nc(Nc3ccc(F)cc3)ccc2c1)N1CCCC1,.,.,.,.,/,.
CCOC(=O)Cn1c(=N)n(Cc2ccccc2)c2ccccc21,.,.,.,.,.,.
Cc1ccc(CNC(=O)CCCc2nnc3n(C)c(=O)c4sccc4n23)cc1,.,.,.,?,/,?
COc1ccc(-c2nc(CCNC(=O)c3ccccc3)cs2)cc1OC,.,.,.,23µM,/,23µM
COc1ccc(CCNC(=O)CCCn2nc(C)c3sc4ccccc4c3c2=O)cc1OC,.,.,.,?,/,?
Cc1cc(C)c2cc(C#N)c(SCC(=O)NCc3ccco3)nc2c1,.,.,.,18.4µM,.,18.4µM
CCOc1cccc(CC(=O)N2CCc3c([nH]c4ccccc34)C2c2ccc(C)cc2)c1OCC (stereo not drawn),.,.,.,18µM,/,?
Oc1c(N=Nc2nn[nH]n2)ccc2ccccc12,/,/,/,16µM,17µM,16µM
COCCNC(=O)Cc1c(C)c2c(cc(C)c3c(C(C)(C)C)coc32)oc1=O,.,.,/,15µM,.,9.2µM
CCOc1cc(NC(=S)Nc2ccccc2OC)c(OCC)cc1NC(=O)c1ccccc1C,.,.,.,?,.,?
Cc1cc(C)n2nc(C(=O)OCC(=O)N3C(C)CCCC3C)nc2n1 (stereo not drawn),.,.,/,.,.,.
CC(C)Oc1ccc(CCC(=O)NNC(=S)Nc2ccccc2)cc1,.,.,.,18µM,.,.
COc1ccc(S(=O)(=O)c2c(C(=O)c3ccc(C)c(C)c3)cnc3ccc(C)cc23)cc1,.,.,.,6.51µM,/,7.31µM
Cc1cc(C(=O)N/N=C/c2ccc([N+](=O)[O-])s2)c2ccccc2n1,.,.,/,15µM,.,26µM
COc1ccc(/C=N/NC(=O)c2nnn(-c3nonc3N)c2-c2cccc(OC)c2)cc1,.,.,.,.,.,.
Cc1nn(-c2ccccc2)c2sc(C(=O)N3CCc4ccccc4C3)cc12,.,.,.,23µM,.,?
O=C(Nc1nc2cc3c(cc2s1)OCCO3)c1ccco1,.,.,.,16.4µM,.,11.6µM

# Source: PubChem BioAssay (National Center for Advancing Translational Sciences (NCATS))
